Measurements from PubChem BioAssay (NCI).
This is part of a sample that, as a whole, favours compounds with a hit. Of some 79,000 tested, about 15% had one in any assay. Unmarked numbers belong to inactive results. The source made the active and inactive calls. Rule as the data show it: active = growth inhibition above about 70%; inactive = the rest.

Assay: NCI Yeast Anticancer Drug Screen. Data for the mec2-1 strain (AID 157)
Conditions: S. cerevisiae mec2-1 strain, at 50.0 µM, stronger effect = higher value
Summary of the method: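 Growth inhibition is read against vehicle-treated controls after compound exposure of the mec2-1 yeast strain, which is defective in DNA damage repair or cell cycle control.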

| SMILES | growth inhibition |
| --- | --- |
| CC(C)=CCNc1nc(Cl)nc2nc[nH]c12 | -8% |
| BrC1CC2CCCCC2CC1Br (stereo not given) | 22.3% |
| CC(C)OC(=O)C1CCC(=O)N1 (stereo not given) | -6.25% |
| COc1cc(O)c2c(c1)C(=O)c1cc(C)cc(O)c1C2=O | -22.9% |
| CC(=O)Oc1cc2oc([O-])c[n+]2c2ccccc12 | 14.2% |
| CCc1ccc2[nH]nc(CCC(=O)O)c(=O)c2c1 | -4.7% |
| O=c1c(Cl)cc(Cl)cn1S(=O)(=O)c1ccc([N+](=O)[O-])cc1 | 95.3% (active) |
| O=[N+]([O-])c1cc(O)ccc1O | 5.45% |
| CCCCC(CC)COCCC(=O)O (stereo not given) | -8.55% |
| CC(CC(=N)N)NC(=O)C1CCC(N)=N1 (stereo not given) | -41.2% |
| CCCCC(=O)N1SC(NC(=O)OC)=Nc2ccccc21 | 42.4% |
| COc1ccc(/C=C2/C(=O)N(c3ccccc3)N=C2C)cc1 | -2.2% |
| CCOC(=O)c1ccc(C#N)cc1 | -57.3% |
| Cc1ccc(NC(=O)C2CCN(C)CC2)cc1 | -15% |
| CCC(O)(C#CCl)CC | -10.9% |
| COc1ccc2c(c1)CC1(CC2)CCN(CCCN(C)C)CC1 | -7.85% |
| O=C(CCCc1ccc([N+](=O)[O-])cc1)c1ccccc1 | -5.55% |
| Cc1cc(C)c(/C=N/NC(=O)NN)c(C)c1 | -7.15% |
| CC(=O)N(C)c1ccc(N)cc1 | 25.2% |
| COc1cc(-c2ccc(N=Nc3ccc(N)nc3N)c(OC)c2)ccc1N=Nc1ccc(N)nc1N | -3.9% |

| SMILES | growth inhibition |
| --- | --- |
| CCCCCCC(O)CCCCCCCCCCCO (stereo not given) | -15.4% |
| C=C(C)CCC[C@@H](C)C1CCC2(C)[C@@H]3CCC4C(C)(C)[C@@H](O)CC[C@@]45C[C@@]35CC[C@]12C (stereo not given in full) | 0.45% |
| OC(c1cc(-c2ccccc2)nc2c1ccc1ccccc12)C1CCCCN1 (stereo not given) | 16.7% |
| COc1ccc2c(c1)C(=O)[C@@](Nc1ccc(C=O)cc1)(OC)[C@@](OC)(c1ccc([N+](=O)[O-])cc1)O2 | -3.05% |
| CC(C)C1CCC(=O)CC1 | 0.35% |
| CN(C)S(=O)(=O)N1CCCc2ccccc21 | 8.8% |
| CCC(O)(c1ccc(OC)cc1)C(O)(CC)c1ccc(OC)cc1 (stereo not given) | 2.05% |
| CN1C(c2ccccc2)=C(C#N)C(=O)CC(c2ccc(Cl)cc2)N1C (stereo not given) | 0.05% |
| ClC(c1ccccc1)c1cccc2ccccc12 (stereo not given) | -2.45% |
| CCCCCCCCC(=O)OCC(=O)c1ccc(-c2ccccc2)cc1 | -15.3% |
| Nc1nc(N)c2c(n1)CCC(CNc1ccc(C(=O)NC(CCC(=O)O)C(=O)O)cc1)C2 (stereo not given) | 30.6% |
| CCCCOC(=O)C1(C(=O)OCCCC)CC1 | -7.6% |
| N#CCc1ccc(-c2ccccc2)cc1 | 20.9% |
| CC(C)NCc1ccccc1Sc1ccccc1CNC(C)C | 5.45% |
| C/C(=N/NC(N)=O)C1CCC(C)CC1 (stereo not given) | 31.8% |
| C=CCCCCCCCCC(=O)NCC1CC1 | -7.1% |
| Nc1ncnc2c1ncn2C1C=CC(COS(N)(=O)=O)C1 (stereo not given) | 21.9% |
| CCCCCCCCCCCCCCCCS(=O)(=O)N/N=C(/C)N(C)c1ccc(OC)cc1 | -32.4% |
| Cc1onc(-c2c(F)cccc2Cl)c1C(=O)OCc1c(F)cccc1Cl | -2.15% |
| CC(C)CC(CC(C)C)=NNC(N)=O | 23% |
